In PubChem BioAssay (Tox21):
A number with no mark means an inactive call. Results filed as inconclusive are left out. A call without a number means that no potency is given here. Calls of active or inactive are those of the source. Unless noted, calls follow the shape of the full dose curve.

What was measured:
[1] = Nuclear factor erythroid 2-related factor 2/antioxidant responsive element (Nrf2/ARE) small molecule agonists: qHTS cell viability counter screen in human keratinocytes (AID 1919968; active = well fitted curve in the direction sought with a large enough effect in the repeat runs; an effect the other way counts as inactive or inconclusive; also: nearly all actives have a fitted effect of over 55% in size; also: potency is read from the fitted curve at half-maximal effect)
Summary of the method: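 HaCaT ARE reporter line, 1,500 cells/well; 5 h settle, 37 C/5% CO2; cpd in DMSO pinned; 23 h exposure; CellTiter-Fluor, 1 h; fluorescence.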

[2] = Nuclear factor erythroid 2-related factor 2/antioxidant responsive element (Nrf2/ARE) small molecule agonists: luciferase reporter gene qHTS assay in human keratinocytes (AID 1919969); also: nearly all actives have a fitted effect of over 35% in size; also: potency is read from the fitted curve at half-maximal effect
[3] = biological target: Gonadotropin-releasing hormone receptor (Homo sapiens) (UniProt P30968); assay: Human gonadotropin-releasing hormone receptor (GnRHR) small molecule agonists, calcium flux assay in GnRHR-HEK293 cells (AID 1920063); also: nearly all actives have a fitted effect of over 35% in size; also: potency is read from the fitted curve at half-maximal effect
Gonadotropin-releasing hormone receptor (Homo sapiens), sequence (P30968 whole entry, looked up): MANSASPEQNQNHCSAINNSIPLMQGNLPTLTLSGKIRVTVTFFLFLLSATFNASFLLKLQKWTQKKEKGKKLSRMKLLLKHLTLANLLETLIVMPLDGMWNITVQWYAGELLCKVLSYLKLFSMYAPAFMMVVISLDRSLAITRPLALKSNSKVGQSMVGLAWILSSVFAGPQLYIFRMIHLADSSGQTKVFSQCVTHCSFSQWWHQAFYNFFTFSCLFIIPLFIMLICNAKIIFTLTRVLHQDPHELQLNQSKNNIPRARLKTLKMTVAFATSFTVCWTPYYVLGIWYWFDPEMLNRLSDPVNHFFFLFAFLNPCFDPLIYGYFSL
Summary of the method: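 GnRHR-HEK293, 1500 cells/well, 18 h 37 C/5% CO2; Ca dye 1 h 37 C; cpd pinned (DMSO), agonist mode; kinetic FL 480/540, 3 min, 1 s reads; 15 conc, n=3.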

[4] = biological target: KiSS-1 receptor (Homo sapiens) (UniProt Q969F8); assay: Human kisspeptin (KISS1R) small molecule agonists, calcium flux assay in KISS1R-HEK293 cells (AID 1920064; active = well fitted curve in the direction sought with a large enough effect in the repeat runs; an effect the other way counts as inactive or inconclusive; also: potency is read from the fitted curve at half-maximal effect)
KiSS-1 receptor (Homo sapiens), sequence (Q969F8 whole entry, looked up): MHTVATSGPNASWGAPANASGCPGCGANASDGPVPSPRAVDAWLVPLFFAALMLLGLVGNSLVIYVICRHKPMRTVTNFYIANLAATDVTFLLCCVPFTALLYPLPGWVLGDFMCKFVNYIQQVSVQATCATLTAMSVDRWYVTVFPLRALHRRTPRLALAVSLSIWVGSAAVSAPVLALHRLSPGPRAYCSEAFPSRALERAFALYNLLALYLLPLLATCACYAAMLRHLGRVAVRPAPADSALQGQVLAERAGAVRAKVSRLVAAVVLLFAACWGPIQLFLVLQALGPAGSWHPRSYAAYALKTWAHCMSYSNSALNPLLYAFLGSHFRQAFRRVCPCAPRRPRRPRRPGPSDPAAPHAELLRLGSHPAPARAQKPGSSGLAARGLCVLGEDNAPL
Summary of the method: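 Stable human KISS1R HEK293 line; 18 h plating, 37 C/5% CO2; calcium dye 1 h 37 C; compound pin transfer; kinetic fluorescence Ex/Em 480/540, 3 min.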

[5] = G protein-coupled receptor (GPCR) small molecule agonists, calcium flux assay: HEK293 wild type cell line counter screen (AID 1920065); also: potency is read from the fitted curve at half-maximal effect
Summary of the method: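 Kinetic fluorescence at Ex/Em 480/540, recorded every second over 3 min, served as the read-out after compound addition. Each compound was tested at 15 concentrations in triplicate on cells pre-loaded with calcium dye for 1 h.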

[6] = p53 small molecule agonists, cell-based qHTS assay with rat liver microsomes (AID 1963578)
Summary of the method: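 Metabolic activation by rat liver microsomes and NADPH, each 0.5 mg/mL final, added right after compounds to p53RE-bla reporter cells (4,000/well, plated 5 h earlier). 16 h at 37 C, then LiveBLAzer substrate for 2 h at room temperature in the dark; fluorescence read-out.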

[7] = p53 small molecule agonists, cell-based qHTS assay with human liver microsomes: qHTS cell viability counter screen (AID 1963579); also: nearly all actives have a fitted effect of over 45% in size; also: potency is read from the fitted curve at half-maximal effect
Summary of the method: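 Metabolic activation used human liver microsomes and NADPH, both 0.5 mg/mL final, over 16 hours at 37 C on p53RE-bla cells (4,000/well). Cytotoxicity measured by CellTiter-Glo luminescence, 30 min at room temperature.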

[8] = p53 small molecule agonists, cell-based qHTS assay with rat liver microsomes: qHTS cell viability counter screen (AID 1963580); also: nearly all actives have a fitted effect of over 45% in size; also: potency is read from the fitted curve at half-maximal effect
Summary of the method: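 Intracellular ATP, by CellTiter-Glo luminescence, defines viability. HCT-116 p53RE-bla cells, 4,000 per well, were compound-treated in the presence of rat liver microsomes and NADPH for 16 h at 37 C.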

[9] = p53 small molecule agonists, cell-based qHTS assay: qHTS cell viability counter screen (AID 1963581); also: nearly all actives have a fitted effect of over 45% in size; also: potency is read from the fitted curve at half-maximal effect
Summary of the method: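 HCT-116 p53RE-bla cells, 4,000/well, plated 5 h before compound pin transfer; 16 h at 37 C; bla substrate 2 h RT; then CellTiter-Glo, 30 min RT, luminescence.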

[10] = p53 small molecule agonists, cell-based qHTS assay (AID 1963582; active = well fitted activation curve with a large enough effect in the signal ratio in the repeat runs, not every such curve was filed as active; the % refers to the signal ratio)
Summary of the method: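 Reporter line: p53RE-bla. Pre-incubation 5 h, 37 C, 5% CO2; compound (DMSO, pin tool) 16 h, 37 C; B/G FRET substrate 2 h RT; fluorescence intensity read.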

[11] = biological target: 5-hydroxytryptamine receptor 2A (Homo sapiens) (UniProt P28223); assay: 5-hydroxytryptamine receptor 2A (HTR2A) small molecule antagonists, cell-based qHTS assay (AID 1963586); also: nearly all actives have a fitted effect of over 45% in size
5-hydroxytryptamine receptor 2A (Homo sapiens), sequence (P28223 whole entry, looked up): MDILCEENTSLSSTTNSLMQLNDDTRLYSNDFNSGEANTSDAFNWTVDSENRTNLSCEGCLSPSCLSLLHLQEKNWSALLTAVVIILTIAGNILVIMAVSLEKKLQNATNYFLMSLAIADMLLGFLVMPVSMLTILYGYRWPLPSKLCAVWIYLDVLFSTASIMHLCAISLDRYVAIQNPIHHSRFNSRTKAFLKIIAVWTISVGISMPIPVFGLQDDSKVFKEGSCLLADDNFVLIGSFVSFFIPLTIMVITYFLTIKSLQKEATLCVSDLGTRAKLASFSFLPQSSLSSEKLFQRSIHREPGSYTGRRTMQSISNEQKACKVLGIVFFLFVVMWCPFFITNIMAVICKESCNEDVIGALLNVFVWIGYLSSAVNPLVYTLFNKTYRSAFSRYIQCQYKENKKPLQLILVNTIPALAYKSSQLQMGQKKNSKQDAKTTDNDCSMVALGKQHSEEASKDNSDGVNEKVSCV
Summary of the method: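 Antagonist-mode intracellular calcium assay: DOI (4 nM) added after 5 min compound pre-incubation at room temperature to dye-loaded HTR2A-CHO cells. Fluorescence followed for 3 min, sampled every second.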

[12] = biological target: 5-hydroxytryptamine receptor 2A (Homo sapiens) (UniProt P28223); assay: 5-hydroxytryptamine receptor 2A (HTR2A) small molecule agonists, cell-based qHTS assay (AID 1963587); also: nearly all actives have a fitted effect of over 30% in size
Summary of the method: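 Kinetic calcium-flux fluorescence (2 min, 1 sec intervals) after compound addition in agonist mode. HTR2A-CHO cells were cultured 18 h, then dye-loaded 1 h at 37 C.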

[13] = biological target: Muscarinic acetylcholine receptor M1 (Homo sapiens) (UniProt P11229); assay: Cholinergic receptor muscarinic 1 (CHRM1) small molecule antagonists, cell-based qHTS assay (AID 1963588); also: nearly all actives have a fitted effect of over 40% in size
Muscarinic acetylcholine receptor M1 (Homo sapiens), sequence (P11229 whole entry, looked up): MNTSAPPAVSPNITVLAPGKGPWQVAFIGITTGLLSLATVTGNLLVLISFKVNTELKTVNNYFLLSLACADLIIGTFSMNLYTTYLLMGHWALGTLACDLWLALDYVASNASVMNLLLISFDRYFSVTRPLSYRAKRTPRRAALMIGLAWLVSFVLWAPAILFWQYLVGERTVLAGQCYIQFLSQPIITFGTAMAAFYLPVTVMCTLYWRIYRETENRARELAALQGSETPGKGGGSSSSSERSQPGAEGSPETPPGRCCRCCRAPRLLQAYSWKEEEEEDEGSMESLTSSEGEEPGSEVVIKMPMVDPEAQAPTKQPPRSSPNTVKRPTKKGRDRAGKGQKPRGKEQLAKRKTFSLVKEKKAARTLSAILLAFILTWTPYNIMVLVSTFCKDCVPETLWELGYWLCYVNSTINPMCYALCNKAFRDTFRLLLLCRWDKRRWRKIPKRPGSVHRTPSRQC
Summary of the method: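 CHRM1-CHO calcium-flux assay, antagonist mode. Cells were seeded 18 h, dye-loaded 1 h at 37 C and given compound for 5 min at RT, then acetylcholine was added at 50nM. FDSS fluorescence was read 3 min; 15 concentrations, three runs.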

[14] = biological target: Muscarinic acetylcholine receptor M1 (Homo sapiens) (UniProt P11229); assay: Cholinergic receptor muscarinic 1 (CHRM1) small molecule agonists, cell-based qHTS assay (AID 1963589); also: nearly all actives have a fitted effect of over 35% in size
Summary of the method: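 Human M1 in stable CHO line; 18 h plating, 1 h dye load 37 C; cpd added (agonist mode); Ca2+ fluorescence kinetic read, 1 s intervals; 15 conc, 3 runs.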

[15] = cAMP Responsive Elements (CRE) small molecule agonists, cell-based qHTS assay (AID 1963590)
Summary of the method: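 HEK 293T CRE-bla, 2,000 cells/well, 18 h preincubation 37 C/5% CO2; cpds (DMSO) pinned, 3 h; LiveBLAzer B/G FRET substrate, 2 h RT.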

[16] = cAMP Responsive Elements (CRE) small molecule antagonists, cell-based qHTS assay (AID 1963591; active = well fitted inhibition curve with a large enough effect in the signal ratio in the repeat runs, not every such curve was filed as active; the % refers to the signal ratio)
Summary of the method: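 Beta-lactamase reporter read by FRET substrate (LiveBLAzer B/G) after 2 h at room temperature. CRE-bla HEK293T cells had received compound plus 0.25 uM (final) NKH477 for 3 h at 37 °C.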

[17] = biological target: Beta-2 adrenergic receptor (Homo sapiens) (UniProt P07550); assay: Adrenergic beta2 receptor (ADRB2) small molecule antagonists, cell-based qHTS assay (AID 1963592); also: nearly all actives have a fitted effect of over 50% in size; also: potency is read from the fitted curve at half-maximal effect
Beta-2 adrenergic receptor (Homo sapiens), sequence (P07550 whole entry, looked up): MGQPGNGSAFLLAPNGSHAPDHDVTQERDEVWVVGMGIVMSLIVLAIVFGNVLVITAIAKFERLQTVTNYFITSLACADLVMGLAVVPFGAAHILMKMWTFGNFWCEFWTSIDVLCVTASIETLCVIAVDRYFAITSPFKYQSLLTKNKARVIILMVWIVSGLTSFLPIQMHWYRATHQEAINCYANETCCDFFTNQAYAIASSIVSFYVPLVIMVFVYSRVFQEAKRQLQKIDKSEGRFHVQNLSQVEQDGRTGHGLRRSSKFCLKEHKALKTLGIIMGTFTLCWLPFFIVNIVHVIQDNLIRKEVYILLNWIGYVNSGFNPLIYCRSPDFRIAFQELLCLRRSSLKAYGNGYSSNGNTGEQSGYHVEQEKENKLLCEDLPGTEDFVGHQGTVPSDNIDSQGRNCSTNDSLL
Summary of the method: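 Cells (CHO, stable ADRB2 overexpression) incubated 18-20hr at 37C; compounds added from DMSO; agonist mix (1nM isoproterenol, 100uM IBMX, 25uM Ro-20-1724) added; 0.5hr RT; d2-cAMP and anti-cAMP-cryptate added; 1hr RT; 665/615 nm read.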

[18] = biological target: D(2) dopamine receptor (Homo sapiens) (UniProt P14416); assay: Dopamine D2 receptor (DRD2) small molecule agonists, cell-based qHTS assay (AID 1963594); also: nearly all actives have a fitted effect of over 35% in size; also: potency is read from the fitted curve at half-maximal effect
D(2) dopamine receptor (Homo sapiens), sequence (P14416 whole entry, looked up): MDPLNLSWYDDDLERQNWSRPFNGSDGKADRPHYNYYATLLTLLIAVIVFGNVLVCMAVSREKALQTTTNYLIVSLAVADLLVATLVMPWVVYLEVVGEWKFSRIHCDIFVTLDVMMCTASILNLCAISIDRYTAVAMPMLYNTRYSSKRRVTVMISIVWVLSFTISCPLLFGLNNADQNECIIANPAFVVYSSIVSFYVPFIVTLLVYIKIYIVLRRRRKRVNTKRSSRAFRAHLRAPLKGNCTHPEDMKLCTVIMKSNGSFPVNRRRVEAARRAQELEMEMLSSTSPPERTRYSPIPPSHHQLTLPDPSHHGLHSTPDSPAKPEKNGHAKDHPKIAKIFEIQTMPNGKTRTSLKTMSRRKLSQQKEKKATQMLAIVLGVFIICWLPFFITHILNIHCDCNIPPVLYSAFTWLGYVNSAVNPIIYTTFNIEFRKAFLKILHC
Summary of the method: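 cAMP accumulation in DRD2-HEK293 cells measured by HTRF after 1 h detection; compounds added 10 min before NKH477 (200nM […]) forskolin-analogue stimulation, 30 min at room temperature, with Ro20-1724 present at 0.1 mM final.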

[19] = biological target: D(2) dopamine receptor (Homo sapiens) (UniProt P14416); assay: Dopamine D2 receptor (DRD2) small molecule antagonists, cell-based qHTS assay (AID 1963595; active = well fitted inhibition curve with a large enough effect in the signal ratio in the repeat runs, with a control signal flat; the % refers to the signal ratio; also: potency is read from the fitted curve at half-maximal effect)
Summary of the method: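 Readout: HTRF cAMP, cAMP-d2 competing with cellular cAMP for anti-cAMP cryptate, read after 1 h. Cells: DRD2-HEK293. Conditions: 0.1 mM Ro20-1724, 12 nM quinpirole, 200 nM NKH477, 30 min RT.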

[20] = p53 small molecule agonists, cell-based qHTS assay with human liver microsomes (AID 1963577);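 also: p53 response element beta-lactamase reporter cells with liver microsomes plus NADPH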
Summary of the method: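 With metabolic activation: human liver microsomes (0.5 mg/mL final) plus NADPH (0.5 mg/mL final) added alongside compounds to p53RE-bla cells; 16 h 37 C exposure; beta-lactamase read by LiveBLAzer fluorescence.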

Row | SMILES | Potency [1] | Potency [2] | Potency [3] | Potency [4] | Potency [5] | Potency [6] | Potency [7] | Potency [8] | Potency [9] | Potency [10] | Potency [11] | Potency [12] | Potency [13] | Potency [14] | Potency [15] | Potency [16] | Potency [17] | Potency [18] | Potency [19] | Potency [20]
1 | O=C(CCCCl)c1ccc(F)cc1 | inactive | inactive | inactive | inactive | inactive | inactive | inactive | inactive | inactive | inactive | inactive | inactive | inactive | inactive | inactive | inactive | inactive | inactive | inactive | 
2 | CC(C)C(=O)Cl | inactive | inactive | inactive | inactive | inactive | inactive | inactive | inactive |  | inactive | inactive | inactive | inactive |  | inactive | inactive | inactive | inactive |  | 
3 | Cc1cc2c3c(c1)C(c1ccccc1)=N[C@@H](NC(=O)c1ccncc1)C(=O)N3CC2 | inactive | inactive | inactive | inactive | inactive | inactive | inactive | inactive |  | inactive | inactive | inactive | inactive | inactive |  |  | inactive |  |  | 
4 | C[C@@H]1CC[C@@]2(OC1)O[C@H]1[C@@H](O)[C@H]3[C@@H]4CC[C@H]5C[C@@H](O[C@@H]6O[C@H](CO)[C@H](O[C@@H]7O[C@H](CO)[C@@H](O)[C@H](O[C@@H]8OC[C@@H](O)[C@H](O)[C@H]8O)[C@H]7O[C@@H]7O[C@H](CO)[C@@H](O)[C@H](O[C@@H]8O[C@H](CO)[C@@H](O)[C@H](O)[C@H]8O)[C@H]7O)[C@H](O)[C@H]6O)[C@H](O)C[C@]5(C)[C@H]4CC[C@]3(C)[C@H]1[C@@H]2C | 8.17 µM (active) | inactive | 0.735 µM (active) | 23.2 µM (active) | 41.3 µM (active) | inactive | 13.7 µM (active) | 13.7 µM (active) | 13.7 µM (active) |  |  |  |  |  |  | inactive | 64.9 µM (active) | 51.5 µM (active) | 2.3 µM (active) | 
5 | CCCN(CCC)C(=O)Cc1c(-c2ccc(Cl)cc2)nc2ccc(Cl)cn12 | inactive | inactive | inactive | inactive | inactive |  |  | inactive | inactive | inactive |  | inactive | inactive | inactive |  |  | inactive | inactive |  | inactive
6 | C[C@H](CN1CCOCC1)C(C(=O)N1CCCC1)(c1ccccc1)c1ccccc1 | inactive | inactive | inactive | inactive | inactive | inactive | inactive | inactive |  | inactive | inactive | inactive |  | inactive |  | inactive | inactive | inactive | inactive | 
7 | O=CC(Br)(Br)Br | 8.61 µM (active) | 3.05 µM (active) | inactive | inactive | inactive |  |  | inactive | inactive |  | inactive |  | inactive |  | inactive |  |  | inactive | inactive | inactive
